In the supplement of paper PMC8975748:
Structures can show the parent of a compound that is named as a salt.

What follows are molecules tested on Saccharomyces cerevisiae BY4741 SeMeCo community (assay: z-score of subpopulation abundance vs DMSO median, subpopulation auxotrophic for M; higher = larger share of this subpopulation than in DMSO controls). Conditions: 10 µM; 24 h; SM minimal medium; subpopulation (auxotrophy): M.
Description: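 Fluorescent four-plasmid SeMeCo (self-establishing metabolically cooperating S. cerevisiae BY4741 community; plasmids pH-mRuby2, pL-mWasabi, pU-eCFP, pM-TagRFP657) was grown 24 h in minimal SM medium with each Selleck FDA-approved drug at 10 µM in 384-well plates. Cells were fixed and imaged by high-content confocal microscopy. For each auxotrophic subpopulation (and the prototroph), a z-score gives the deviation from the DMSO vehicle-control population median.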

| SMILES | z-score of subpopulation abundance |
| --- | --- |
| C[C@H]1NCc2cc(-c3ccc4c(=O)c(C(=O)O)cn(C5CC5)c4c3OC(F)F)ccc21 [Garenoxacin] | 0.86 |
| O=c1ccn(C2CC(O)C(CO)O2)c(=O)[nH]1 (stereo not given) [2-deoxyuridine] | 0.17 |
| C#C[C@]1(O)CC[C@H]2[C@@H]3CCC4=CCCC[C@@H]4[C@H]3CC[C@@]21C [Lynestrenol] | -1.23 |
| CCCSc1ccc2[nH]c(NC(=O)OC)nc2c1 [Albendazole] | 0.54 |
| CN1CCC(=C2c3ccccc3CCc3sccc32)CC1 [Pizotifen Malate] | 0.26 |
| CNCc1cc(-c2ccccc2F)n(S(=O)(=O)c2cccnc2)c1 [Vonoprazan Fumarate (TAK-438)] | 0.45 |
| N[C@H]1CONC1=O [L-Cycloserine] | -3.06 |
| CCN1CCCC1CNC(=O)c1cc(S(=O)(=O)CC)c(N)cc1OC (stereo not given) [Amisulpride] | 0.12 |
| CN(C)CCn1nnnc1SCC1=C(C(=O)O)N2C(=O)[C@@H](NC(=O)Cc3csc(N)n3)[C@H]2SC1 [Cefotiam hydrochloride] | 1.1 |
| CO[C@H]1C[C@@H]2CC[C@@H](C)[C@@](O)(O2)C(=O)C(=O)N2CCCC[C@H]2C(=O)O[C@H]([C@H](C)C[C@@H]2CC[C@H](n3cnnn3)[C@H](OC)C2)CC(=O)[C@H](C)/C=C(\C)[C@@H](O)[C@@H](OC)C(=O)[C@H](C)C[C@H](C)/C=C/C=C/C=C/1C [Zotarolimus(ABT-578)] | -0.02 |
| COc1ccc2[nH]c([S+]([O-])Cc3ncc(C)c(OC)c3C)nc2c1 (stereo not given) [Omeprazole] | -0.74 |
| CCCCC(=O)O[C@H]1CC[C@H]2[C@@H]3CCc4cc(O)ccc4[C@H]3CC[C@]12C [Estradiol valerate] | 0.23 |
| CC[C@H](C)C(=O)O[C@H]1C[C@H](O)C=C2C=C[C@H](C)[C@H](CC[C@@H](O)C[C@@H](O)CC(=O)O)[C@H]21 [Pravastatin sodium] | 0.01 |
| O=[N+]([O-])c1ccc(O)c2ncccc12 [Nitroxoline] | 1.38 |
| CC(C(=O)O)c1ccc(C(=O)c2cccs2)cc1 (stereo not given) [Suprofen] | -0.68 |
| CC(=O)NS(=O)(=O)c1ccc(N)cc1 [Sulfacetamide Sodium] | 0.42 |
| CCC(C)n1ncn(-c2ccc(N3CCN(c4ccc(OCC5COC(Cn6cncn6)(c6ccc(Cl)cc6Cl)O5)cc4)CC3)cc2)c1=O (stereo not given) [Itraconazole] | 0.3 |
| COCCCN1CCC(NC(=O)c2cc(Cl)c(N)c3c2OCC3)CC1 [Prucalopride] | 0.21 |
| COc1ccc(CCN(C)CCCC(C#N)(c2ccc(OC)c(OC)c2)C(C)C)cc1OC (stereo not given) [Verapamil HCl] | 1.34 |
| CC(=O)N1CCN(c2ccc(OCC3COC(Cn4ccnc4)(c4ccc(Cl)cc4Cl)O3)cc2)CC1 (stereo not given) [Ketoconazole] | -1.31 |

| SMILES | z-score of subpopulation abundance |
| --- | --- |
| Cc1ccc(Sc2ccccc2N2CCNCC2)c(C)c1 | -0.9 |
| Nc1ccc(S(=O)(=O)Nc2nccs2)cc1 [Sulfathiazole] | -0.25 |
| OCc1ccccc1O[C@@H]1O[C@H](CO)[C@@H](O)[C@H](O)[C@H]1O [Salicin] | -0.14 |
| CN1CCCN=C1/C=C/c1cccc(O)c1 [Oxantel Pamoate] | 1.17 |
| C[C@@H]1[C@H](O)[C@@H](C)/C=C/C=C/C=C/C=C/C=C/C=C/C=C/[C@H](O[C@@H]2O[C@H](C)[C@@H](O)[C@H](N)[C@@H]2O)C[C@@H]2O[C@](O)(C[C@@H](O)C[C@@H](O)[C@H](O)CC[C@@H](O)C[C@@H](O)CC(=O)O[C@H]1C)C[C@H](O)[C@H]2C(=O)O [Amphotericin B] | -8.72 |
| C=C1CCC2C(C)(CO)C(O)CCC2(C)C1CC=C1C=COC1=O (stereo not given) [Dehydroandrographolide] | 0.35 |
| CN(C)CC(c1ccc(O)cc1)C1(O)CCCCC1 (stereo not given) [Desvenlafaxine] | -0.95 |
| NC(=O)N/N=C/c1ccc([N+](=O)[O-])o1 [Nitrofural] | 1.2 |
| O=C1CN2Cc3c(ccc(Cl)c3Cl)N=C2N1 [Anagrelide HCl] | -0.78 |
| CC(C)[N+](C)(CCOC(=O)C1c2ccccc2Oc2ccccc21)C(C)C [Propantheline bromide] | 1.26 |
| Cc1ccc(-c2ncc(Cl)cc2-c2ccc(S(C)(=O)=O)cc2)cn1 [Etoricoxib] | 0.51 |
| COC1C(O)CC(=O)OC(C)CC=CC=CC(OC2CCC(N(C)C)C(C)O2)C(C)CC(CC=O)C1OC1OC(C)C(OC2CC(C)(O)C(O)C(C)O2)C(N(C)C)C1O (stereo not given) [Spiramycin] | -0.36 |
| COc1ccc2c(c1)c(CC(=O)O)c(C)n2C(=O)c1ccc(Cl)cc1 [Indomethacin] | -0.33 |
| CN(C)[C@@H](CCOc1cccc2ccccc12)c1ccccc1 [Dapoxetine HCl] | -0.23 |
| OCCN1CCN(CCCN2c3ccccc3Sc3ccc(C(F)(F)F)cc32)CC1 [Fluphenazine dihydrochloride] | -0.08 |
| CC(C)(O/N=C(\C(=O)N[C@@H]1C(=O)N2C(C(=O)[O-])=C(C[n+]3ccccc3)CS[C@H]12)c1csc(N)n1)C(=O)O [Ceftazidime] | -0.44 |
| CC[C@H]1OC(=O)[C@H](C)[C@@H](O[C@H]2C[C@@](C)(OC)[C@@H](O)[C@H](C)O2)[C@H](C)[C@@H](O[C@@H]2O[C@H](C)C[C@H](N(C)C)[C@H]2O)[C@](C)(O)C[C@@H](C)/C(=N\OCOCCOC)[C@H](C)[C@@H](O)[C@]1(C)O [Roxithromycin] | 0.34 |
| CCN(CC)CC#CCOC(=O)C(O)(c1ccccc1)C1CCCCC1 (stereo not given) [Oxybutynin chloride] | -0.21 |
| COC(=O)C1=C(C#N)NC(C)=C(C(=O)OC(C)C)C1c1cccc([N+](=O)[O-])c1 (stereo not given) [Nilvadipine] | 1.61 |
| CCN(CC)CCNC(=O)c1cc(Cl)c(N)cc1OC [Metoclopramide] | 0.35 |
